Results: the supplement of paper PMC10849652
About 7,900 targets were measured; listed, in parts, are those with a hit and a random draw of the rest. About 0.6% of all pairs of compound and target were hits.

Experiments:
Test in all cases: log2 fold change, soluble protein after heating vs DMSO (PISA); higher = thermal stabilisation; K562 cells, 10 uM, 30 min; active = over 0.2 and 3.5 SD of the protein, either way, in both replicates (recomputed)
IRAK-1-4 Inhibitor I = compound: C1COCCN1CCN2C3=CC=CC=C3N=C2NC(=O)C4=CC(=CC=C4)[N+](=O)[O-] [IRAK-1-4 Inhibitor I]
Outline: (§1)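 Soluble protein was defined as the supernatant after 21,000xg for 90 min. It came from K562 cells at 2×10^6 cells/mL given 10 μM compound for 30 min, heated in aliquots for 3 min across 48°C-58°C, pooled, and extracted in PBS with 0.5% NP-40 at 4°C, and was quantified by TMTpro 16plex LC-MS/MS with equalised channel sums. Thermal stability against control samples, from duplicates, is reported as log2 fold change.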

ibrutinib = compound: C=CC(=O)N1CCC[C@@H](n2nc(-c3ccc(Oc4ccccc4)cc3)c3c(N)ncnc32)C1 [ibrutinib]
Outline: as §1

[1] = compound: CC(=O)c1cnc2ccc(-c3cc(Cl)c(O)c(Cl)c3)nc2c1N[C@H]1CC[C@H](CN(C)C)CC1
Outline: as §1

ralimetinib = compound: CC(C)(C)Cn1c(N)nc2ccc(-c3[nH]c(C(C)(C)C)nc3-c3ccc(F)cc3)nc21 [ralimetinib]
Outline: as §1

[2] = compound: CC(C)(O)CC(=O)NCCn1ccc2ncnc(Nc3ccc(Oc4cccc(C(F)(F)F)c4)c(Cl)c3)c21
Outline: as §1

[3] = compound: CC(C)C1=C2N=C(C=C(N2N=C1)NCC3=CC=CC=C3)NCCCCCCN
Outline: as §1

[4] = compound: CC(C)C[C@@H](C=O)NC(=O)[C@H](CC(C)C)NC(=O)[C@H](CC(C)C)NC(=O)OCc1ccccc1
Outline: as §1

pinometostat = compound: CC(C)N(C[C@H]1O[C@@H](n2cnc3c(N)ncnc32)[C@H](O)[C@@H]1O)[C@H]1C[C@@H](CCc2nc3cc(C(C)(C)C)ccc3[nH]2)C1 [pinometostat]
Outline: as §1

[5] = compound: CC1=C(C(CC(=O)N1)C2=CC=C(C=C2)C(F)(F)F)C(=O)NC3=C(C=C4C(=C3)C=NN4)F
Outline: as §1

[6] = compound: CC1=C(C2=C(C=C1)C(=O)C3=CC=CC=C3N2CCCN)C
Outline: as §1

Measured: log2 fold change

CAD (UniProt P27708)
active: [1] -0.402 | [6] 0.272
inactive: IRAK-1-4 Inhibitor I -0.064 | ibrutinib 0.008 | ralimetinib -0.06 | [2] -0.168 | [3] 0.029 | [4] 0.021 | pinometostat 0.028 | [5] 0.03

CHCHD4 isoform 2 (UniProt Q8N4Q1)
inactive: IRAK-1-4 Inhibitor I 0.056 | ibrutinib 0.003 | [1] 0.096 | ralimetinib -0.003 | [2] 0.002 | [3] 0.075 | [4] 0.03 | pinometostat -0.024 | [5] -0.011 | [6] -0.18

CD53 (UniProt P19397)
Chain of UniProt P19397 (P19397 whole entry, looked up): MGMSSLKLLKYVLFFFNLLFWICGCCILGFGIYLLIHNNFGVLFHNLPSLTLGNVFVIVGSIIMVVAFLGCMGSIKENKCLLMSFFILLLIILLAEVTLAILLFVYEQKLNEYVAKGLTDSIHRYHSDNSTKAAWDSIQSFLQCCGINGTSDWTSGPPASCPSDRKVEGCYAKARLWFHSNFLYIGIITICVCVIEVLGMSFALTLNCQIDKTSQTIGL
inactive: IRAK-1-4 Inhibitor I 0.097 | ibrutinib 0.033 | [1] -0.026 | ralimetinib -0.24 | [2] -0.021 | [3] 0.229 | [4] 0.051 | pinometostat -0.014 | [5] -0.004 | [6] 0.105

CPSF7 isoform 3 (UniProt Q8N684)
active: [1] -0.242 | [6] 0.236
inactive: IRAK-1-4 Inhibitor I -0.037 | ibrutinib 0 | ralimetinib 0.003 | [2] -0.002 | [3] 0.02 | [4] -0.045 | pinometostat -0.028 | [5] -0.016

CDK11B (UniProt P21127)
active: [1] 2.34 | [6] -0.366
inactive: IRAK-1-4 Inhibitor I -0.151 | ibrutinib -0.026 | ralimetinib 0.04 | [2] -0.006 | [3] -0.116 | [4] 0.076 | pinometostat -0.11 | [5] -0.009

COQ9 (UniProt O75208)
inactive: IRAK-1-4 Inhibitor I 0.005 | ibrutinib 0.03 | [1] -0.007 | ralimetinib -0.055 | [2] 0.085 | [3] -0.092 | [4] -0.024 | pinometostat -0.062 | [5] 0.019 | [6] 0.043

COX20 isoform 2 (UniProt Q5RI15)
Chain of UniProt Q5RI15 (Q5RI15 whole entry, looked up): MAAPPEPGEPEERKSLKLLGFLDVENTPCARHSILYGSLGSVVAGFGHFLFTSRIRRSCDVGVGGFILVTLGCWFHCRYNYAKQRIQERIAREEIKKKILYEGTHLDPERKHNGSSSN
inactive: IRAK-1-4 Inhibitor I -0.019 | ibrutinib 0.043 | [1] -0.022 | ralimetinib -0.055 | [2] 0.016 | [3] 0.006 | [4] 0 | pinometostat -0.018 | [5] -0.018 | [6] 0.019

C22orf39 (UniProt Q6P5X5)
Chain of UniProt Q6P5X5 (Q6P5X5 whole entry, looked up): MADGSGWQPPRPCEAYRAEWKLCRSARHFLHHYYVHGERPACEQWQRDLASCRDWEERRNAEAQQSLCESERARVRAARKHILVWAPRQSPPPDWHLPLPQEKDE
inactive: IRAK-1-4 Inhibitor I 0.12 | ibrutinib 0.033 | [1] -0.069 | ralimetinib -0.104 | [2] 0.018 | [4] 0.126 | pinometostat 0.035 | [5] 0.014 | [6] 0.213
active: [3] -0.587

CSTF3 (UniProt Q12996)
inactive: IRAK-1-4 Inhibitor I 0.087 | ibrutinib 0 | [1] 0.019 | ralimetinib -0.052 | [2] -0.026 | [3] 0.132 | [4] -0.012 | pinometostat 0.021 | [5] -0.018
active: [6] 0.262

CASP2 (UniProt P42575)
inactive: IRAK-1-4 Inhibitor I 0.017 | ibrutinib 0.027 | [1] 0 | ralimetinib -0.074 | [2] -0.073 | [3] -0.082 | [4] 0.072 | pinometostat -0.013 | [5] -0.016 | [6] 0.091

CHD3 isoform 3 (UniProt Q12873)
Chain of UniProt Q12873 (Q12873 whole entry, looked up): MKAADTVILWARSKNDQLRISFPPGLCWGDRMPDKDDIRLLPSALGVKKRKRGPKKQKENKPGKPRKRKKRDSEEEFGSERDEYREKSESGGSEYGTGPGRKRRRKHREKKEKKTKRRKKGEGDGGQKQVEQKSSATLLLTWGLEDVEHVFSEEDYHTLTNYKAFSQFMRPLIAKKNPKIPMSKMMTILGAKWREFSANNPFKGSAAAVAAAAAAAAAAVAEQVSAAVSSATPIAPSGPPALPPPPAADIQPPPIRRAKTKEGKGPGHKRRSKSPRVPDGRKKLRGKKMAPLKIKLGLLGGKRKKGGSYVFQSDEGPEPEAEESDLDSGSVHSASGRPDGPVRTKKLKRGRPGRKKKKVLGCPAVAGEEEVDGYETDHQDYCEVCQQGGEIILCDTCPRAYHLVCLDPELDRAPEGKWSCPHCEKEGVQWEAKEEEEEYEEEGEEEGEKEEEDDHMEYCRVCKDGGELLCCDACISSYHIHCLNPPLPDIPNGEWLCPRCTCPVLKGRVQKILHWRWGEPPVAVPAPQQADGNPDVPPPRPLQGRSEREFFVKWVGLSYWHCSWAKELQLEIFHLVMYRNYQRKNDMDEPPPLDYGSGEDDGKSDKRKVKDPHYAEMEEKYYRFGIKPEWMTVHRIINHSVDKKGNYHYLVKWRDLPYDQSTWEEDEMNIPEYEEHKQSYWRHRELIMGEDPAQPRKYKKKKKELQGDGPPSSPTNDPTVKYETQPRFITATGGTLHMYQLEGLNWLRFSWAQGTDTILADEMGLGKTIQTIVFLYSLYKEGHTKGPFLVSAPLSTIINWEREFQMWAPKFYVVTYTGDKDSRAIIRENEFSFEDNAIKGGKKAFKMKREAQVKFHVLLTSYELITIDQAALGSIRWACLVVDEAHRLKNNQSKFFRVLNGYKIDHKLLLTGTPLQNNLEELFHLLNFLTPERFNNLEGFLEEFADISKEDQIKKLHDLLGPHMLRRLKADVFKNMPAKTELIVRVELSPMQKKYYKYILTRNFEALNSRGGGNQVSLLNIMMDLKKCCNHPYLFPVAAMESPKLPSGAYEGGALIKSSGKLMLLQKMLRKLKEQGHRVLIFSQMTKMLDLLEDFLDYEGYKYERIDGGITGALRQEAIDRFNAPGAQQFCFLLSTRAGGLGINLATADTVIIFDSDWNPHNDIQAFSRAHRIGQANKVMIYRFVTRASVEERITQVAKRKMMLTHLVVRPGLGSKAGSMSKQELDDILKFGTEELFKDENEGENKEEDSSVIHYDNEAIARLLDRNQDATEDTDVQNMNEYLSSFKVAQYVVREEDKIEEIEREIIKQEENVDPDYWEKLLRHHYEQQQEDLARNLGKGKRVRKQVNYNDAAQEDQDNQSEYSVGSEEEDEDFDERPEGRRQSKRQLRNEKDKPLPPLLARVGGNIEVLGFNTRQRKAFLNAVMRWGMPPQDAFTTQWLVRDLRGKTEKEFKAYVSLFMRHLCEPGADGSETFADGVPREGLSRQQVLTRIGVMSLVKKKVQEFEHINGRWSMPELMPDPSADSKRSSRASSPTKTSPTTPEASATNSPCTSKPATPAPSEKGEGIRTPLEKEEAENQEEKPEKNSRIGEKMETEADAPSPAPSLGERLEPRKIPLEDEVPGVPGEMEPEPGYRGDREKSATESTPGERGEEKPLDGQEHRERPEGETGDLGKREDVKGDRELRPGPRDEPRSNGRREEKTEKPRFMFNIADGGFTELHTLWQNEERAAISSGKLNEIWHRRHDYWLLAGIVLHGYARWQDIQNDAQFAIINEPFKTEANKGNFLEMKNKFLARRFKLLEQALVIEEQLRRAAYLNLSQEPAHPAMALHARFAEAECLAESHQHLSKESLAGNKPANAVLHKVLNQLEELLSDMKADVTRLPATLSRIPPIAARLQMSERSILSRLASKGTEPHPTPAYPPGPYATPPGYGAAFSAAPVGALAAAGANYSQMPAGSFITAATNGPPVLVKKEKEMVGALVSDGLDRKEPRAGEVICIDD
inactive: IRAK-1-4 Inhibitor I -0.052 | ibrutinib -0.1 | [1] -0.284 | ralimetinib 0.36 | [2] -0.075 | [3] -0.319 | [4] 0.186 | pinometostat 0.071 | [5] 0.125 | [6] -0.009

CETN3 (UniProt O15182)
Chain of UniProt O15182 (O15182 whole entry, looked up): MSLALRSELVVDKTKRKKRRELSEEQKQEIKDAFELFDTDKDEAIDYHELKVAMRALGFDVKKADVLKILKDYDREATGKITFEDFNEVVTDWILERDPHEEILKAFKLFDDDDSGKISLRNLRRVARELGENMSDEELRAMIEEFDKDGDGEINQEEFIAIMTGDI
inactive: IRAK-1-4 Inhibitor I 0.031 | ibrutinib -0.022 | [1] -0.006 | ralimetinib -0.075 | [2] 0.035 | [3] -0.038 | [4] 0.039 | pinometostat 0.016 | [5] -0.002 | [6] -0.18

CSNK2A1 (UniProt P68400)
Chain of UniProt P68400 (P68400 whole entry, looked up): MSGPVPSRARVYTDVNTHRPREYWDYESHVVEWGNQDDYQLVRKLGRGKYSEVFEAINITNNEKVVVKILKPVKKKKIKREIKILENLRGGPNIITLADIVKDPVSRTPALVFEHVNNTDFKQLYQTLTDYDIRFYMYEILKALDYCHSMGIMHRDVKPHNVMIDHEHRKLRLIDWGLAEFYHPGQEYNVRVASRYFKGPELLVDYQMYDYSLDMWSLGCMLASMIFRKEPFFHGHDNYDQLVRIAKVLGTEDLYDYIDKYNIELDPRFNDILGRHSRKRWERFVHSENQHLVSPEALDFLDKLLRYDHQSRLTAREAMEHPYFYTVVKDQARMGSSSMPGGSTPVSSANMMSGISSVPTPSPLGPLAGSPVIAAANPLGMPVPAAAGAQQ
active: [1] 0.245
inactive: IRAK-1-4 Inhibitor I 0.022 | ibrutinib 0.029 | ralimetinib -0.082 | [2] 0.006 | [3] -0.064 | [4] -0.021 | pinometostat 0.103 | [5] 0.004 | [6] 0.159

CHERP (UniProt Q8IWX8)
inactive: IRAK-1-4 Inhibitor I -0.091 | ibrutinib -0.069 | ralimetinib 0.013 | [2] -0.074 | [3] -0.097 | [4] 0.048 | pinometostat 0.021 | [5] 0.122 | [6] -0.079
active: [1] -0.317

CCNH (UniProt P51946)
active: [1] -0.24
inactive: IRAK-1-4 Inhibitor I -0.01 | ibrutinib -0.04 | ralimetinib -0.04 | [2] -0.009 | [3] 0.084 | [4] -0.053 | pinometostat 0.022 | [5] 0.045 | [6] -0.01

CRYM-AS1 (UniProt A6NIL9)
inactive: IRAK-1-4 Inhibitor I 0.13 | ibrutinib 0.172 | [1] -0.017 | ralimetinib -0.063 | [2] -0.108 | [3] -0.088 | [4] 0.168 | pinometostat 0.054 | [5] 0.038 | [6] -0.099

CDK12 (UniProt Q9NYV4)
inactive: IRAK-1-4 Inhibitor I -0.179 | ibrutinib 0.008 | [1] -0.566 | ralimetinib 0.138 | [2] 0.067 | [3] -0.211 | [4] 0.006 | pinometostat 0.399 | [5] 0.041 | [6] -0.014

CHAC2 (UniProt Q8WUX2)
inactive: IRAK-1-4 Inhibitor I 0.038 | ibrutinib -0.058 | [1] -0.009 | ralimetinib -0.021 | [2] 0.085 | [3] 0.03 | [4] 0 | pinometostat 0.01 | [5] -0.061 | [6] -0.036

CHCHD1 (UniProt Q96BP2)
inactive: IRAK-1-4 Inhibitor I -0.071 | ibrutinib 0.119 | [1] -0.009 | ralimetinib -0.117 | [2] 0.026 | [3] -0.027 | [4] 0.037 | pinometostat -0.021 | [5] 0.08 | [6] -0.19

CPSF1 (UniProt Q10570)
inactive: IRAK-1-4 Inhibitor I -0.006 | ibrutinib -0.007 | [1] 0.064 | ralimetinib 0 | [2] 0.036 | [3] -0.009 | [4] 0.075 | pinometostat 0.142 | [5] 0 | [6] -0.093

CHST11 (UniProt Q9NPF2)
inactive: IRAK-1-4 Inhibitor I -0.002 | ibrutinib -0.032 | [1] 0.063 | ralimetinib -0.406 | [2] 0.057 | [3] -0.257 | [4] -0.17 | pinometostat 0.084 | [5] -0.006 | [6] -0.058

CKS1B (UniProt P61024)
inactive: IRAK-1-4 Inhibitor I -0.011 | ibrutinib -0.008 | [1] -0.127 | [2] 0.001 | [3] 0.027 | [4] -0.031 | pinometostat -0.044 | [5] 0.036 | [6] 0.054
active: ralimetinib 0.222

CERT isoform 3 (UniProt Q9Y5P4)
Chain of UniProt Q9Y5P4 (Q9Y5P4 whole entry, looked up): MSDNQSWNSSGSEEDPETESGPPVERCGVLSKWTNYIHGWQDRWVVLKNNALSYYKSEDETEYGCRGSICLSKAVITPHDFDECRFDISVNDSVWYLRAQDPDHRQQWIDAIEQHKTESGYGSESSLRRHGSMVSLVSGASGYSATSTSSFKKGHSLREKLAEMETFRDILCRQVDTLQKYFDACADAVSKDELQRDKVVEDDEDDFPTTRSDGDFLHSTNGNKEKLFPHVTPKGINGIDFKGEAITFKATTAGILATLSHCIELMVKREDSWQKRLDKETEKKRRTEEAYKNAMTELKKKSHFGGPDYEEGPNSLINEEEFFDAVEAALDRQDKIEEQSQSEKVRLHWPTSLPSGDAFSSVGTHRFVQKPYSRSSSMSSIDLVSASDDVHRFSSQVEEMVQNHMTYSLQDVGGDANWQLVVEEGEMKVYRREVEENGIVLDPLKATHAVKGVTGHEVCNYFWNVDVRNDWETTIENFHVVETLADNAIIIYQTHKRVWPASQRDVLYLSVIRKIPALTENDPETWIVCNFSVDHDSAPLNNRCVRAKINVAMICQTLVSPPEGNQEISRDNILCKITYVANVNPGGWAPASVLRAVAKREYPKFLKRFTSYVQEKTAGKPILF
active: [1] -0.382
inactive: IRAK-1-4 Inhibitor I -0.052 | ibrutinib 0.017 | ralimetinib 0.038 | [2] 0.166 | [3] 0.103 | [4] 0.005 | pinometostat 0.026 | [5] -0.048 | [6] -0.033

CTBS (UniProt Q01459)
Chain of UniProt Q01459 (Q01459 whole entry, looked up): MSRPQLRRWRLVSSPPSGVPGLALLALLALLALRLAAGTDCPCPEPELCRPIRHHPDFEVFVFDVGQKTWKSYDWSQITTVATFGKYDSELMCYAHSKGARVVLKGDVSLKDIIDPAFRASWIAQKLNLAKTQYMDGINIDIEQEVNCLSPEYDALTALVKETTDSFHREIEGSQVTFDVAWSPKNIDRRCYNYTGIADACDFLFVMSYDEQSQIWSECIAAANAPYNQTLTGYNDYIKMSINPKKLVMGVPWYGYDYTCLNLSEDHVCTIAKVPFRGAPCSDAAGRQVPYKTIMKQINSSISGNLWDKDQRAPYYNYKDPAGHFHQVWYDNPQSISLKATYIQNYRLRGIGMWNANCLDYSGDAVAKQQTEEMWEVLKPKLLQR
inactive: IRAK-1-4 Inhibitor I 0.073 | ibrutinib 0.067 | [1] -0.082 | ralimetinib -0.035 | [2] 0.018 | [3] -0.151 | [4] -0.028 | pinometostat -0.009 | [5] 0.1 | [6] -0.061

CASTOR2 (UniProt A6NHX0)
inactive: IRAK-1-4 Inhibitor I 0.078 | ibrutinib 0.046 | [1] 0.008 | ralimetinib -0.006 | [2] 0.016 | [3] 0.031 | [4] 0.046 | pinometostat -0.013 | [5] -0.004 | [6] 0.019

CSNK1D (UniProt P48730)
Chain of UniProt P48730 (P48730 whole entry, looked up): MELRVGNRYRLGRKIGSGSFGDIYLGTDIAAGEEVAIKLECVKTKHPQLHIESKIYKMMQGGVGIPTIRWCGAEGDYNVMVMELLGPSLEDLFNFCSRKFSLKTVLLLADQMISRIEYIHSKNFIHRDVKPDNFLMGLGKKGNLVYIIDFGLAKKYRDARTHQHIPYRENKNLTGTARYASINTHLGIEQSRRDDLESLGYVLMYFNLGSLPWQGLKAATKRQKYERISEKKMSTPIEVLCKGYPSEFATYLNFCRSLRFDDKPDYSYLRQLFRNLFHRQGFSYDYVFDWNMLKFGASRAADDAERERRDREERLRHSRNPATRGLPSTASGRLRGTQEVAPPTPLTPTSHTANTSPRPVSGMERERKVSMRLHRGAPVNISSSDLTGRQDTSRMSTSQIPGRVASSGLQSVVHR
inactive: IRAK-1-4 Inhibitor I -0.041 | ibrutinib 0.002 | ralimetinib 0.216 | [2] -0.001 | [3] -0.138 | [4] 0.077 | pinometostat 0.13 | [5] 0.019 | [6] 0.063
active: [1] 0.768

CALB1 (UniProt P05937)
Chain of UniProt P05937 (P05937 whole entry, looked up): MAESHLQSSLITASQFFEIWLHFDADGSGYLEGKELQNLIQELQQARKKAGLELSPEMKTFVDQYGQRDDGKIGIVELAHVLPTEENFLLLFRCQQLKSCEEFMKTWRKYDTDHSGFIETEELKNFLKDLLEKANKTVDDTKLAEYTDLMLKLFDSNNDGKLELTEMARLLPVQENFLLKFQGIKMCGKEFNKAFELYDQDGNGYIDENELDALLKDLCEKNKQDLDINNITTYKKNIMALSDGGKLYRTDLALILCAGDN
inactive: IRAK-1-4 Inhibitor I 0.016 | ibrutinib -0.033 | [1] 0.017 | ralimetinib -0.078 | [2] -0.052 | [4] -0.017 | pinometostat -0.043 | [5] 0.055 | [6] -0.148
active: [3] -0.245

COQ7 (UniProt Q99807)
Chain of UniProt Q99807 (Q99807 whole entry, looked up): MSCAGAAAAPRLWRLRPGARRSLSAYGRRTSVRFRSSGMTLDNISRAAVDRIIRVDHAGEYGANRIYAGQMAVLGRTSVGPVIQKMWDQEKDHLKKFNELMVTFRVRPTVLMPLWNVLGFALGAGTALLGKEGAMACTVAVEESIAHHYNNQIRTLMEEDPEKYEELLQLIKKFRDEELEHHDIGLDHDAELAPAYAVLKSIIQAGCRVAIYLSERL
inactive: IRAK-1-4 Inhibitor I 0.08 | ibrutinib 0.021 | [1] -0.064 | ralimetinib -0.03 | [2] 0.01 | [3] -0.034 | [4] 0 | pinometostat -0.016 | [5] -0.018 | [6] -0.035

CRTC2 (UniProt Q53ET0)
inactive: IRAK-1-4 Inhibitor I -0.024 | ibrutinib -0.048 | [1] -0.151 | ralimetinib 0 | [2] -0.053 | [3] -0.058 | [4] -0.032 | pinometostat 0.01 | [5] 0.113 | [6] 0.101

CSK (UniProt P41240)
inactive: IRAK-1-4 Inhibitor I -0.016 | ibrutinib 0.074 | [1] 0.111 | ralimetinib 0.011 | [2] -0.034 | [3] -0.131 | [4] 0.031 | pinometostat 0 | [5] -0.016 | [6] -0.011
